Among the test systems are DU-145 prostate; K-562 leukemia; MALME-3M melanoma; MDA-MB-231 breast; RXF 393 renal; SF-268 CNS; SF-295 CNS; SF-539 CNS; UACC-257 melanoma; M14 melanoma; HCT-15 colon; HT29 colon; SNB-75 CNS; SNB-19 CNS; U251 CNS; PC-3 prostate; SK-MEL-5 melanoma; UACC-62 melanoma; LOX IMVI melanoma; SK-MEL-28 melanoma.
Common to all, as to assay: NCI-60 one-dose screen, 48 h (100 = growth as untreated, 0 = no growth, -100 = all killed)
What all share (details): 10 µM unless noted

The structures appear in SMILES notation. This is part of a sample that, as a whole, favours compounds with a hit. Of some 83,000 tested, about 20% had one in any assay.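 Step 1: grow cells in 96-well plates. Step 2: add test compound at a single concentration. Step 3: incubate 48 h. Step 4: record percent growth.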 Values without a mark were called inactive. Active and inactive are the calls of the source. Rule for the calls: active = growth percent below 10; inactive = the rest.

Consider `CN1CCN(c2ccc3nc4c(nc3c2C(F)(F)F)C(=O)c2ncccc2C4=O)CC1`, for which the growth is -85.7% (active) in the test with DU-145 prostate; -6.72% (active) in the test on K-562 leukemia; -99.2% (active) in the test with MALME-3M melanoma; -5.99% (active) in the test on MDA-MB-231 breast; 38.4% in the test on RXF 393 renal; 1.96% (active) with SF-268 CNS. Besides, the growth is -61.6% (active) in the test with SF-295 CNS; -52.4% (active) in the test on SF-539 CNS; -82.3% (active) in the test on UACC-257 melanoma; -89.6% (active) in the test on M14 melanoma; -47.5% (active) with HCT-15 colon; -55.5% (active) in the test with HT29 colon. In addition, the growth was 5.3% (active) in the test with SNB-75 CNS; 17.9% in the test on SNB-19 CNS; 0.911% (active) with U251 CNS; 8.01% (active) with PC-3 prostate; -99.7% (active) in the test with SK-MEL-5 melanoma; -82.5% (active) in the test on UACC-62 melanoma. Further, the growth was -50.1% (active) in the test on LOX IMVI melanoma and 5.49% (active) with SK-MEL-28 melanoma.

Take `CCOc1cccc(/C=N/NC(=O)c2cccc(Nc3ccnc(C(F)(F)F)c3)c2)c1O`: the growth with DU-145 prostate was 19.2%; with K-562 leukemia, 28.7%; in the test on MALME-3M melanoma it was 30.9%; with MDA-MB-231 breast, 45%; in the test with RXF 393 renal, 47.4%; in the test on SF-268 CNS it was 26.7%. Further, the growth is 30.3% with SF-295 CNS; 14.8% with SF-539 CNS; 37.3% in the test on UACC-257 melanoma; -6.87% (active) in the test with M14 melanoma; 28.8% with HCT-15 colon; 53.2% in the test on HT29 colon. Also, the growth with SNB-75 CNS was 36.4%; in the test on SNB-19 CNS, 35.1%; in the test on U251 CNS, 37%; in the test with PC-3 prostate, 59.1%; in the test with SK-MEL-5 melanoma, 34.7%; in the test with UACC-62 melanoma it was 0.213% (active). Also, the growth is 11.8% with LOX IMVI melanoma and 34.6% in the test on SK-MEL-28 melanoma.

Take `N#Cc1nc(-c2ccccc2)oc1S(=O)(=O)N1CCN(c2ccc(F)cc2)CC1`: the growth is 98.8% in the test with DU-145 prostate; 3.68% (active) with K-562 leukemia; 51.8% with MALME-3M melanoma; 83.8% in the test on MDA-MB-231 breast; 89.8% in the test with RXF 393 renal; 88.8% in the test with SF-268 CNS. The growth was 105% with SF-295 CNS; 101% in the test with SF-539 CNS; 86.8% with UACC-257 melanoma; 53.5% in the test on M14 melanoma; 25.5% with HCT-15 colon; 46% with HT29 colon. Besides, the growth is 96.9% with SNB-75 CNS; 87.6% with SNB-19 CNS; 82.1% in the test on U251 CNS; 67.5% in the test on PC-3 prostate; 86.1% in the test with SK-MEL-5 melanoma; 75.6% in the test with UACC-62 melanoma. The values for the growth with LOX IMVI melanoma and in the test on SK-MEL-28 melanoma were 15.2% and 94.7%, respectively.

`CC1=C2[C@@H](CC1)[C@]1(C)O[C@@](C3CCCCC3)(C[C@H]1OC(=O)CO)[C@H]2OC(=O)/C=C/c1ccccc1`: the growth in the test with DU-145 prostate is 89.3%; in the test on K-562 leukemia it was 63.5%; in the test on MALME-3M melanoma, 79.5%; with MDA-MB-231 breast, 86.4%; in the test on RXF 393 renal, 39.9%; in the test with SF-268 CNS it was 31.9%. The growth in the test with SF-295 CNS was 86.5%; with SF-539 CNS, 102%; in the test with UACC-257 melanoma, 84.5%; in the test on M14 melanoma it was 91.6%; in the test with HCT-15 colon, 77.9%; with HT29 colon, 62.7%. The growth in the test on SNB-75 CNS is 72.6%; with SNB-19 CNS, 91.4%; in the test on U251 CNS, 73.9%; with PC-3 prostate, 53.2%; in the test on SK-MEL-5 melanoma it was 87.3%; in the test on UACC-62 melanoma, 62.5%. The growth with LOX IMVI melanoma is 82.6%; in the test with SK-MEL-28 melanoma, 101%.

With `C/C(=N\O)[C@@H]1CC[C@]2(CO)CC[C@]3(C)[C@H](CC[C@@H]4[C@@]5(C)CCCNC(C)(C)[C@@H]5CC[C@]43C)[C@@H]12`, the growth was 95% with DU-145 prostate; 2.56% (active) in the test on K-562 leukemia; 95.4% in the test on MALME-3M melanoma; 90.9% in the test with MDA-MB-231 breast; 80.8% in the test on RXF 393 renal; 84.7% in the test with SF-268 CNS. For the same compound, the growth is 92.5% with SF-295 CNS; 93.3% in the test on SF-539 CNS; 97.6% in the test on UACC-257 melanoma; 87% with M14 melanoma; 83.6% in the test on HCT-15 colon; 24.5% with HT29 colon. Also, the growth in the test with SNB-75 CNS is 68.9%; in the test on SNB-19 CNS, 89.4%; in the test with U251 CNS, 61.4%; in the test on PC-3 prostate it was 60.6%; with SK-MEL-5 melanoma, 84.1%; in the test on UACC-62 melanoma it was 90.5%. The growth with LOX IMVI melanoma is 77.6%; in the test on SK-MEL-28 melanoma, 93.2%.

With `Cc1cccc(Oc2ccc(Nc3ncnc4ccc(NC(=O)CN5CCN(C)CC5)cc34)cc2Cl)c1`, the growth with DU-145 prostate was 33.2%; in the test on K-562 leukemia, -6.17% (active); in the test with MALME-3M melanoma, -72.6% (active); in the test with MDA-MB-231 breast, -47.2% (active); in the test on RXF 393 renal it was -65.6% (active); in the test on SF-268 CNS, 42%. Also, the growth in the test with SF-295 CNS was 63.9%; in the test with SF-539 CNS it was -77.1% (active); in the test on UACC-257 melanoma it was -66.4% (active); with M14 melanoma it was -72.7% (active); in the test on HCT-15 colon, 5.82% (active); with HT29 colon, -30.1% (active). The growth was 80.8% in the test with SNB-75 CNS; 28.4% in the test with SNB-19 CNS; 9.58% (active) with U251 CNS; 33.1% in the test with PC-3 prostate; -76.7% (active) in the test on SK-MEL-5 melanoma; -27.4% (active) in the test on UACC-62 melanoma. Further, the growth is -94.2% (active) in the test with LOX IMVI melanoma and -84.6% (active) in the test on SK-MEL-28 melanoma.

For `Nc1nc(N)c(N=Nc2ccccc2)c(-c2ccccc2)n1`, the growth is 76.8% with DU-145 prostate; 77.1% with K-562 leukemia; 77.4% in the test with MALME-3M melanoma; 49.9% with MDA-MB-231 breast; 24.9% in the test with RXF 393 renal; 58% with SF-268 CNS. Moreover, the growth with SF-295 CNS was 54.2%; in the test with SF-539 CNS it was 47.4%; in the test with UACC-257 melanoma, 90.8%; in the test with M14 melanoma it was 84.5%; in the test with HCT-15 colon it was 58.6%; in the test on HT29 colon, 51.1%. Moreover, the growth is -0.588% (active) with SNB-75 CNS; 69.5% in the test with SNB-19 CNS; 72.4% in the test with U251 CNS; 35.8% in the test on PC-3 prostate; 46.9% in the test with SK-MEL-5 melanoma; 41.4% in the test on UACC-62 melanoma. Moreover, the growth in the test with LOX IMVI melanoma was 42.6%; in the test on SK-MEL-28 melanoma, 76.2%.

As for `N#Cc1cccc(C2C3=C(COC3=O)N(CCO)c3cc4c(cc32)OCO4)c1` (stereo not given), the growth in the test on DU-145 prostate was 37.3%; with K-562 leukemia, 9.87% (active); in the test with MALME-3M melanoma it was 49.6%; with MDA-MB-231 breast it was 59.4%; in the test on RXF 393 renal, 41.5%; in the test with SF-268 CNS, 40.3%. Also, the growth in the test with SF-295 CNS is 4.98% (active); in the test on SF-539 CNS, 8.85% (active); in the test on UACC-257 melanoma, 55.3%; with M14 melanoma, 14.5%; with HCT-15 colon, 26.1%; in the test on HT29 colon it was 6.62% (active). Further, the growth is 13% with SNB-75 CNS; 32.9% in the test with SNB-19 CNS; 21.7% in the test with U251 CNS; 29.4% in the test with PC-3 prostate; 29.6% with SK-MEL-5 melanoma; 43.4% in the test with UACC-62 melanoma. In addition, the growth with LOX IMVI melanoma is 35.9%; in the test on SK-MEL-28 melanoma it was 55.2%.

Source of the values: PubChem BioAssay (NCI).
